The source of these data is PubChem BioAssay.

Activity calls are given as the source filed them.

Test [1] is described as follows: binders of probe aFSTL3 on microarray, primary screen, stem cell growth factor project, biochemical, small-molecule microarray, fluorescence 635/667 (AID 1064).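 Further: measures binding of the biotinylated anti-FSTL3 antibody to printed compounds.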 The following applies: higher = more signal.
Test [2] is described as follows: binders from COS7 lysate, DM2A8 probe, primary screen, torsin A project, cell lysate, small-molecule microarray, fluorescence 635/667 (AID 1065). The following applies: higher = more signal, COS7 lysate expressing mutant human TOR1A.
Test [3] is described as follows: binders of probe aFGF2 on microarray, primary screen, stem cell growth factor project, biochemical, small-molecule microarray, fluorescence 635/667 (AID 1067).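 Further: measures binding of biotinylated aFGF2 protein to printed compounds on slides; z-score merges feature fluorescence and signal-to-noise across triplicate slides.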 The following applies: higher = more signal.
Test [4] in a line: binders of probe aFGF10 on microarray, primary screen, stem cell growth factor project, biochemical, small-molecule microarray, fluorescence 635/667 (AID 1071).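 Further: score merges 667 nm spot intensity and signal to noise from triplicate slides.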 The conditions noted are these: higher = more signal.
In test [5] the target is Neurogenic locus notch homolog protein 2 (Homo sapiens) (UniProt Q04721). In words: Notch2 binders on small-molecule microarrays, primary screen, biochemical, small-molecule microarray, 635 nm fluorescence, stem cell growth factors (AID 1073). The conditions noted are these: Notch2 binding, higher = more signal.
Test [6] concerns the target Pro-neuregulin-1, membrane-bound isoform (Homo sapiens) (UniProt Q02297). In words: NRG1 binders on small-molecule microarrays, primary screen, psychiatric disease protein project, biochemical, small-molecule microarray, fluorescence 635/667 (AID 1075).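 Further: score combines 667 nm spot fluorescence with signal to noise.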 The conditions noted are these: NRG1 binding, 635 nm fluorescence, higher = more signal.
In test [7] the test system is Neuregulin-1 EGF-like domain. In words: binders of neuregulin-1 EGF-like domain, primary screen, biochemical, small-molecule microarray, 635 nm fluorescence (AID 1081).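 Further: binding of the protein to compounds printed on small-molecule microarray slides.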 The conditions noted are these: small-molecule microarray binding, higher = more signal.
Test [8] can be described thus: FRG1 promoter luciferase signal modulators, primary screen, FRG1 inhibition for FSHD, cell-based, C2C12 myotubes, firefly/Renilla luciferase, luminescence (AID 1084). The following applies: higher = more signal, called active from +8 up or from −8 down.
A short description of test [9]: binders of probe aFST on microarray, primary screen, stem cell growth factor project, biochemical, small-molecule microarray, fluorescence 635/667 (AID 1086).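 Further: score merges 667 nm fluorescence with signal-to-noise of each printed compound spot.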 The conditions noted are these: higher = more signal.
A short description of test [10]: binders of probe aHhip on microarray, primary screen, stem cell growth factor project, biochemical, small-molecule microarray, fluorescence 635/667 (AID 1087).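 Further: score merges spot fluorescence at 667nm with spot signal to noise ratio.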 The conditions noted are these: higher = more signal.
Test [11] concerns PRMT1 (protein arginine N-methyltransferase 1). In words: PRMT1 binders on small-molecule microarrays, primary screen, biochemical, small-molecule microarray, 635 nm fluorescence (AID 1088).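 Further: binding of Prmt1 protein to compounds spotted on small-molecule microarray slides.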 The following applies: small-molecule microarray binding, higher = more signal.
Test [12] can be described thus: yeast growth modulation, basal conditions, primary screen, YJM789 clinical isolate, OD600, 24 h (AID 1089).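 Further: growth of clinical yeast isolate S. cerevisiae YJM 789 seeded 1000 cells per well; test concentration not given here.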 The conditions noted are these: S. cerevisiae YJM789 growth, higher = more signal, called active from +8 up or from −8 down.
The nature of test [13]: fission yeast growth modulation, primary screen, strain 972, OD600, 24 h, no modulator (AID 1090).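 Further: basal condition with compound alone and no growth modifier present; test concentration not given here.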 The following applies: S. pombe 972 growth, higher = more signal, called active from +8 up or from −8 down.
The nature of test [14]: S. cerevisiae growth modulation with rapamycin, primary screen, strain BY4716, OD600, 96 h (AID 1091). Further: test concentration not given here. The conditions noted are these: higher = more signal, called active from +8 up or from −8 down.
Test [15] addresses Torsin-1A-interacting protein 2 (Homo sapiens) (UniProt Q8NFQ8). In words: LULL1 binders on small-molecule microarray, primary screen, cell lysate, human LULL1 lysate, 635/667 nm fluorescence (AID 1092).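 Further: score merges per-feature 667 nm fluorescence with signal-to-noise.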 The conditions noted are these: hLULL1 lysate binding, 635 nm fluorescence, higher = more signal.
Test [16] is described as follows: E. coli growth modulation, two-sided OD650, primary screen, E. coli filamentation project, strain DRC41, 24 h (AID 1093).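 Further: MC1000 strain lacking acrAB efflux and sulA so SOS filamentation is blocked; test concentration not given here.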 The conditions noted are these: OD650, 24 h, higher = more signal, called active from +8 up or from −8 down.
Test [17] can be described thus: small-molecule microarray binders of probe aLefty2, primary screen, biochemical, biotinylated probe, 635/667 nm fluorescence (AID 1094).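 Further: score merges spot fluorescence near 667 nm with spot signal-to-noise ratio.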 The conditions noted are these: higher = more signal.
The subject of test [18] is Noggin (protein binding on small-molecule microarray). In words: Noggin binders on small-molecule microarray, primary screen, biochemical, 635/667 nm fluorescence (AID 1095).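 Further: score merges 667 nm feature fluorescence with signal to noise over triplicate slides.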 The conditions noted are these: 635 nm fluorescence, higher = more signal.
Test [19] addresses Neurogenic locus notch homolog protein 3 (Homo sapiens) (UniProt Q9UM47). In words: NOTCH3 binders on small-molecule microarray, primary screen, biochemical, 635/667 nm fluorescence (AID 1096). The following applies: NOTCH3 binding, 635 nm fluorescence, higher = more signal.
Test [20] can be described thus: small-molecule microarray binders of probe aEGFR, primary screen, biochemical, biotinylated probe, 635/667 nm fluorescence (AID 1097).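 Further: probe is a biotinylated anti-EGFR antibody binding compounds printed on slides; score combines fluorescence near 667 nm and signal to noise of each spot.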 The conditions noted are these: higher = more signal.

Sequence of Pro-neuregulin-1, membrane-bound isoform (Homo sapiens) (Q02297 whole entry, looked up, the tested form may be a part, canonical isoform): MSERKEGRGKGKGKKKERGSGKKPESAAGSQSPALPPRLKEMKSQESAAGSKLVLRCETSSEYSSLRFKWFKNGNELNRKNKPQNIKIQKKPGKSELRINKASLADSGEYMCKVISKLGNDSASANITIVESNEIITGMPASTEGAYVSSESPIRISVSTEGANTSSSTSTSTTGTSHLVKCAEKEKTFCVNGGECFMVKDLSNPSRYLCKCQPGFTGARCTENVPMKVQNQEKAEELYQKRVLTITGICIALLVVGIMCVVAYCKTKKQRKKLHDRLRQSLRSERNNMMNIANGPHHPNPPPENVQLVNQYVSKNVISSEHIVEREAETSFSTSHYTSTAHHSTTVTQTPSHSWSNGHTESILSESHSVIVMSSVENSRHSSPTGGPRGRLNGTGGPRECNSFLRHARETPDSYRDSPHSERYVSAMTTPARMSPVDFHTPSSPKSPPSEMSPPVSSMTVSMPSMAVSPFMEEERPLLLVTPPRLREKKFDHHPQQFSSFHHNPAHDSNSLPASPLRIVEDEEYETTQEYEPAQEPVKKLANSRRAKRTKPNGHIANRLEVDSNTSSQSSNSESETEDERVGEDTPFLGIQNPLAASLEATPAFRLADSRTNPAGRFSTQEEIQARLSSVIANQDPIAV
Sequence of Neurogenic locus notch homolog protein 3 (Homo sapiens) (Q9UM47 whole entry, looked up): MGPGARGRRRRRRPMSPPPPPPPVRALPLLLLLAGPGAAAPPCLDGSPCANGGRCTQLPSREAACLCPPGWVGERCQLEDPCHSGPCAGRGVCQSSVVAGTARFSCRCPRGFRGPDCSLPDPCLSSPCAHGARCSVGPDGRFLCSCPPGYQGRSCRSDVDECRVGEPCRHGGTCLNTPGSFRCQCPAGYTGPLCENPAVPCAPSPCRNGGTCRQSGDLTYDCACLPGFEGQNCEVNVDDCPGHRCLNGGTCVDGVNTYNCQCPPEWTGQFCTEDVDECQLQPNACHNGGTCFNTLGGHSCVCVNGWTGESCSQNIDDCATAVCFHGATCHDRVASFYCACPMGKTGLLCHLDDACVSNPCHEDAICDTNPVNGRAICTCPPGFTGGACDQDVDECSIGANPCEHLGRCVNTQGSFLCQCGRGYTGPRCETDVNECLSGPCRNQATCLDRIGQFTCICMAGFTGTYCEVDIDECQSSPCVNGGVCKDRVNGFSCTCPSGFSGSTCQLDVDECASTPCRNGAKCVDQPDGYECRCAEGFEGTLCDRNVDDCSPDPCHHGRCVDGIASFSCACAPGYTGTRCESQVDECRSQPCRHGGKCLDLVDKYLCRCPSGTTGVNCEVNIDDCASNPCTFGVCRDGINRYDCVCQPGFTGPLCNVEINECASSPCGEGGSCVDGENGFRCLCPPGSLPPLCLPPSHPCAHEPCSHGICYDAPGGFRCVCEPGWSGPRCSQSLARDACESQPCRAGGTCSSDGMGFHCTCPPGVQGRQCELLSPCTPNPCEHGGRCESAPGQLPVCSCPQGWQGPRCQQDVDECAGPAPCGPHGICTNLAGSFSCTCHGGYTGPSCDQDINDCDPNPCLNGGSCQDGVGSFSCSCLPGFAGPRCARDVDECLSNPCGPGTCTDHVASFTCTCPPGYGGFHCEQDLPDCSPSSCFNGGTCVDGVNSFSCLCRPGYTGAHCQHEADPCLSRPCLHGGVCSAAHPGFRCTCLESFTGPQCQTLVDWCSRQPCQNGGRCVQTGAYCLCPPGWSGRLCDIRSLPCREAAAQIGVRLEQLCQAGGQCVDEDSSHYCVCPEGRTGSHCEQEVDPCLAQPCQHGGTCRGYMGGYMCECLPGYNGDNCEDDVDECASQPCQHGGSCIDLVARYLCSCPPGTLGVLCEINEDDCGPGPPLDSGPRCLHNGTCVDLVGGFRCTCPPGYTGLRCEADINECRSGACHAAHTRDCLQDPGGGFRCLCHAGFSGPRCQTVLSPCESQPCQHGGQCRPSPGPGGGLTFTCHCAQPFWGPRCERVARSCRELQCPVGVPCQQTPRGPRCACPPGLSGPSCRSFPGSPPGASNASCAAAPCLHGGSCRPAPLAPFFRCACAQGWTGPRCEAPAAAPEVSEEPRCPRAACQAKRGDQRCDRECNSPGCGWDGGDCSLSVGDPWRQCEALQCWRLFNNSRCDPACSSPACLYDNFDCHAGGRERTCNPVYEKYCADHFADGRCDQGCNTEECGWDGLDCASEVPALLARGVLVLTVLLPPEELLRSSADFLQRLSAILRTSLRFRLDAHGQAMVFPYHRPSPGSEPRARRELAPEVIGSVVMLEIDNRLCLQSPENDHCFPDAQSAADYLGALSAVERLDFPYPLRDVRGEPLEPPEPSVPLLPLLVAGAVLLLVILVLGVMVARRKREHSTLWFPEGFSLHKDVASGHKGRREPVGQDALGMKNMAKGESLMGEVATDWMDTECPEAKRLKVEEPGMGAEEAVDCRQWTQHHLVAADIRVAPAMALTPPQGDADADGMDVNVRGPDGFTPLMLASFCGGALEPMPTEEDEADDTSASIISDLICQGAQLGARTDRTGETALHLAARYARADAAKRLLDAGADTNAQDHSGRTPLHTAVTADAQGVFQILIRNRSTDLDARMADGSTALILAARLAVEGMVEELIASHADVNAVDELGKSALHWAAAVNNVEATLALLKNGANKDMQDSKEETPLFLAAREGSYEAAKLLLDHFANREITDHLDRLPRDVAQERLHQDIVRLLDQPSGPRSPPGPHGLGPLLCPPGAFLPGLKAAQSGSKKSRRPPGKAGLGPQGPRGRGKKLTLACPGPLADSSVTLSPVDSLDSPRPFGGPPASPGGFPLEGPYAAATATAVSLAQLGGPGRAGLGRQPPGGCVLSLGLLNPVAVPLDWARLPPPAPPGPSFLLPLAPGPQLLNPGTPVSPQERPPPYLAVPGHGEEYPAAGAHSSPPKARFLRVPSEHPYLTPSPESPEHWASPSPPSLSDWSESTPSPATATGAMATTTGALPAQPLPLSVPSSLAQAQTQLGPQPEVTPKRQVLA
Sequence of Torsin-1A-interacting protein 2 (Homo sapiens) (Q8NFQ8 whole entry, looked up): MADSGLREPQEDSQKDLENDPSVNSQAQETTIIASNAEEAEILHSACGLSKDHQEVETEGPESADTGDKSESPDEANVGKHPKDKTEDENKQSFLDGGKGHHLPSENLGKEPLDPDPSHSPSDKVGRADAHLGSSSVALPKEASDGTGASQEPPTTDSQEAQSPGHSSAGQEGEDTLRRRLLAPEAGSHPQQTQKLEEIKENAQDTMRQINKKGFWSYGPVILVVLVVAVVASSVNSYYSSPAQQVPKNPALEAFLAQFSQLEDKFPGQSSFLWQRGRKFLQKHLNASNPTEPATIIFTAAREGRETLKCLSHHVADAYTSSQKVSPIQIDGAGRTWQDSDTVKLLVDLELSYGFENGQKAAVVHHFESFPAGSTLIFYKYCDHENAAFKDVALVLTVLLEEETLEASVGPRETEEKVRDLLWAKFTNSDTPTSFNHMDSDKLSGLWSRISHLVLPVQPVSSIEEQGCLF

Turning to `COCCCNC(=O)[C@@]1(Sc2ccc(C)cc2)CC(=O)N(Cc2ccccc2C(F)(F)F)[C@@H]1c1ccc(CO)cc1I`, the composite z-score was 1.21 in test [1]; -0.204 in test [2]; -0.132 in test [3]; -2.12 in test [4]; -1.8 in test [5]; 1.17 in [6]. In addition, the composite z-score was -0.823 in test [7]; -0.228 in [9]; -0.132 in test [10]; 0.242 in test [11]; 1.08 in test [15]; 0.0245 in test [17]. Moreover, the composite z-score was -2.51 in [18], -1.4 in [19] and -0.203 in test [20]. The z-score in [8] is -0.903 (inactive); in test [12], -0.394 (inactive); in [13], -1.05 (inactive); in test [14] it was 0.461 (inactive); in [16], 0.217 (inactive).

`COC(=O)[C@@]1(Cc2ccc(OC)cc2)[C@H]2c3cc(C(=O)N4CCCC4)n(CCn4cc([N+](=O)[O-])nc4C)c3C[C@H]2CN1C(=O)c1ccccc1`: the composite z-score was 2.45 in test [1]; 2 in test [2]; 0.861 in test [3]; 1.25 in test [4]; 1.5 in test [5]; 1.58 in test [6]. Besides, the composite z-score in [7] is 1.31; in test [9] it was 2.71; in test [10], 3.56; in test [11] it was -0.153; in [15], 3.38; in [17], 1.25. For the same compound, the composite z-score in test [18] was 0.152; in test [19], 0.413; in test [20], 0.924. In addition, the z-score in test [8] is 2.02 (inactive); in test [12], -0.382 (inactive); in [13], 0.28 (inactive); in test [14], 0.725 (inactive); in [16] it was -1.01 (inactive).

With `C=C(COC)/C(=C/C[C@H](OC(C)=O)c1ccccc1OCCO)c1cc(C(=O)OC)ccc1OC`, the composite z-score is -0.398 in test [1]; 0.275 in test [2]; -0.0948 in [3]; 1.05 in test [4]; -0.738 in test [5]; 0.727 in [6]. For the same compound, the composite z-score in test [7] was 1.28; in [9], 0.318; in test [10], -0.0003; in test [11], 1.48; in [15] it was 1.76; in test [17], -0.0928. Also, the composite z-score is 0.485 in [18], 0.372 in test [19] and -0.0815 in [20]. Besides, the z-score in test [8] was 0.181 (inactive); in test [12] it was 0.909 (inactive); in test [13], -0.662 (inactive); in test [14], -0.16 (inactive); in test [16], 0.952 (inactive).

`COCCOC(=O)N1C(=O)[C@@]2(c3cc(C#CCC(C(=O)OC)C(=O)OC)ccc31)[C@H](c1ccc(O)cc1)N1[C@H](c3ccccc3)[C@H](c3ccccc3)OC(=O)[C@H]1[C@@H]2C(=O)Nc1nc2ccccc2s1`: the composite z-score in test [1] is -0.0882; in [2], 1.39; in [3], 0.0001; in test [4], 0.785; in test [5] it was 1.27; in test [6], 1.12. Moreover, the composite z-score in test [7] stood at 1.27; in [9] it was 0.606; in [10], 0.382; in test [11], 1.53; in [15], 2.76; in [17], 0.0424. In addition, the composite z-score in test [18] was 1.39; in test [19], 1.04; in test [20], 0.106. In addition, the z-score in test [8] was 0.909 (inactive); in [12] it was 0.978 (inactive); in test [13] it was 0.583 (inactive); in test [14], 0.0726 (inactive); in test [16] it was 0.338 (inactive).

Take `CC(C)C[C@@H]1NC(=O)[C@@]23C(=O)N[C@@H](Cc4ccccc4)C2[C@H](C)[C@@]2(C)O[C@H]2C3/C=C/C/C=C\CNC(=O)CNC1=O` (stereo not given in full): the composite z-score in [1] is -0.351; in test [2], 0.0664; in test [3], -0.13; in test [4], 0.573; in [5] it was 0.0474; in test [6], 0.458. In addition, the composite z-score in test [7] is 0.325; in [9], -0.175; in test [10], -0.48; in [11] it was 0.514; in [15], 2.23; in [17] it was 0.0207. In addition, the composite z-score was 0.609 in test [18], 0.53 in test [19] and -0.0812 in [20]. The z-score in [8] was -0.866 (inactive); in test [12], -0.135 (inactive); in test [13], -1.1 (inactive); in test [14], -0.159 (inactive); in [16] it was -0.52 (inactive).
